From the supplement of paper PMC3334620
Whole data set: some 33,000 sequences, median “E-score (-0.5 to 0.5)” near -8e-05, cut for the highest 2% near 0.23. The full list was thinned out, with the highest values kept by preference.

target: T1, Nrg2 (UniProt P38082); assay: PBM E-score (8-mer binding enrichment) (E-score (-0.5 to 0.5)); higher = stronger / more preferred TF binding; details: protein concentration: 100 nM; construct: GST-full length
T1 sequence: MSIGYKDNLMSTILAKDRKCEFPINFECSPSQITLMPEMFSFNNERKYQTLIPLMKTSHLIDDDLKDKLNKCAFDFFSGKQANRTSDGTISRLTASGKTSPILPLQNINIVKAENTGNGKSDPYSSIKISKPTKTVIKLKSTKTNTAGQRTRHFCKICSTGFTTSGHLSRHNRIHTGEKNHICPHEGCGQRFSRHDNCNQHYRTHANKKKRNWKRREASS
Method: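 Universal 'all 10-mer' protein binding microarrays (Agilent AMADID 015681) probed with GST-tagged S. cerevisiae TFs (full-length or DBD) made by in vitro transcription/translation (PURExpress), about 100-200 nM. Bound TF was detected with fluorescent anti-GST. Each ungapped 8-mer (which stands for itself and its reverse complement) is scored by the PBM enrichment score (E-score), a modified Wilcoxon-Mann-Whitney statistic from -0.5 to +0.5, computed with the Universal PBM Analysis Suite. Scale: above 0.35 generally sequence-specific binding.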

Going from TCACTGCA to CTCGGCCA, the “PBM E-score” value falls from 0.167 to 0.104.

First: ACCTGGAA
Second: CGGGCTAG
The “PBM E-score” value of the first is higher: 0.203 for the first, -0.0659 for the second.

First: GTAAGACA
Second: GGGATCAA
The “PBM E-score” value of the first is higher: -0.0374 for the first, -0.0876 for the second.

First: ATGAGATC
Second: CAGTTGGA
The “PBM E-score” value of the first is higher: 0.0358 for the first, -0.00944 for the second.

Going from CAGGGTGC to CAGGGTTC, the “PBM E-score” value rises from 0.19 to 0.387.

Going from AAGGGTTA to CAGGGTTA, the “PBM E-score” value falls from 0.076 to 0.0393.

Going from AAGGGTTG to AAGGGTTC, the “PBM E-score” value rises from 0.167 to 0.248.

Compared with AAATGCTA, GACGCTAC is lower in “PBM E-score” value: 0.0225 for the first, -0.0645 for the second.

Compared with AAACTCTG, CATCTTAA is higher in “PBM E-score” value: 0.102 for the first, 0.251 for the second.

First: ATCATCAG
Second: CATCTTAG
The “PBM E-score” value of the first is higher: 0.0405 for the first, 0.0135 for the second.

First: CATCTCAC
Second: TATCTCAA
The “PBM E-score” value of the first is lower: -0.0644 for the first, 0.267 for the second.

Going from CATCTCAA to CTCATCAG, the “PBM E-score” value rises from -0.0442 to 0.247.

Compared with CATCTCAG, GATCTCAA is lower in “PBM E-score” value: 0.23 for the first, 0.115 for the second.

Going from AATCTTAA to AATCTCAA, the “PBM E-score” value rises from 0.0405 to 0.124.

Compared with CTCATCAC, GCCCTCAC is lower in “PBM E-score” value: -0.0539 for the first, -0.177 for the second.

Going from GGTTCAAA to CACGCAGG, the “PBM E-score” value rises from 0.0475 to 0.0602.

First: GACAGTGC
Second: AGTGATCA
The “PBM E-score” value of the first is lower: 0.0298 for the first, 0.063 for the second.

Going from AAACCCAA to CTCGTTGC, the “PBM E-score” value rises from 0.0986 to 0.212.

Going from ACTTGTAA to AGTCATAT, the “PBM E-score” value rises from -0.0121 to 0.0126.

First: AGGCTGAG
Second: GCACTAAA
The “PBM E-score” value of the first is lower: -0.0549 for the first, 0.0452 for the second.

Compared with GTACTAAA, CCACTACA is lower in “PBM E-score” value: 0.121 for the first, 0.045 for the second.

Compared with TCACTACA, ACACTACA is lower in “PBM E-score” value: 0.24 for the first, 0.108 for the second.

Going from TTACTAAA to TCACTAAA, the “PBM E-score” value falls from 0.123 to 0.099.

Compared with ATACTAAA, ACACTAAA is higher in “PBM E-score” value: 0.234 for the first, 0.271 for the second.

First: CAGATGCA
Second: ATTAACCG
The “PBM E-score” value of the first is lower: -0.158 for the first, 0.107 for the second.

First: ATGAGACA
Second: AGGTCGGG
The “PBM E-score” value of the first is higher: 0.0867 for the first, -0.142 for the second.

First: AAAACCAT
Second: CTTTCGCA
The “PBM E-score” value of the first is higher: 0.137 for the first, -0.0222 for the second.

Compared with ATTTCGCA, ATTTCGCC is lower in “PBM E-score” value: 0.274 for the first, 0.0633 for the second.

Compared with ATTTCTCG, ATTTCGAG is lower in “PBM E-score” value: 0.285 for the first, 0.14 for the second.

Compared with ATTTCTCC, ATTTCGCG is higher in “PBM E-score” value: 0.0443 for the first, 0.275 for the second.

Compared with ATTTCTCA, ATTTCGGG is lower in “PBM E-score” value: 0.0394 for the first, 0.037 for the second.

First: AGTTAAGA
Second: GGAACTCC
The “PBM E-score” value of the first is higher: 0.0745 for the first, 0.0233 for the second.

First: GACTCCCA
Second: CGATCTCC
The “PBM E-score” value of the first is lower: -0.248 for the first, -0.0956 for the second.

Going from AATAGGAC to ACGTCATC, the “PBM E-score” value falls from 0.0448 to -0.0886.

First: GCTATTCC
Second: ACTGCTCC
The “PBM E-score” value of the first is lower: -0.0857 for the first, 0.0162 for the second.

First: TAACCCAA
Second: CTAATTGC
The “PBM E-score” value of the first is lower: -0.00379 for the first, 0.0943 for the second.

Compared with ATATCTCC, CTATCTCA is lower in “PBM E-score” value: 0.251 for the first, 0.0251 for the second.

Going from ATATCTCG to ATATCTCA, the “PBM E-score” value rises from 0.0423 to 0.238.

First: ATCTCAAT
Second: GTCTCTCA
The “PBM E-score” value of the first is higher: 0.0327 for the first, -0.0103 for the second.

Compared with CTCTCTCA, CTATCTCC is higher in “PBM E-score” value: -0.0307 for the first, 0.0511 for the second.

Going from ATCTCAAG to ATCTCTCA, the “PBM E-score” value falls from 0.238 to 0.236.

First: ATCTCAAC
Second: ATCTCTCC
The “PBM E-score” value of the first is higher: 0.158 for the first, 0.0215 for the second.

Compared with ACTCGCCT, GTCAGGCA is lower in “PBM E-score” value: 0.063 for the first, -0.108 for the second.

First: TGCGGGAA
Second: CAGACCTG
The “PBM E-score” value of the first is higher: 0.125 for the first, -0.119 for the second.

Compared with GCGAATAA, GAGATACC is lower in “PBM E-score” value: 0.18 for the first, 0.127 for the second.

Compared with AGCTATGG, ATATCAAT is higher in “PBM E-score” value: -0.0356 for the first, 0.212 for the second.

Compared with CTATCAAG, ATATCAAG is higher in “PBM E-score” value: 0.0817 for the first, 0.285 for the second.

Compared with AACTCAAG, CTCTTGAA is higher in “PBM E-score” value: -0.0395 for the first, -0.0353 for the second.

First: CAGGGCGG
Second: CTAGTTGA
The “PBM E-score” value of the first is lower: -0.0602 for the first, 0.128 for the second.

Compared with GACATTGC, AACCCGGG is higher in “PBM E-score” value: -0.0455 for the first, 0.255 for the second.

First: ACCCCGGG
Second: ATCCCGCG
The “PBM E-score” value of the first is lower: -0.056 for the first, 0.294 for the second.

Compared with AACCCGCC, ATCCCGCA is higher in “PBM E-score” value: 0.00993 for the first, 0.08 for the second.

Compared with AACCCGCG, ATCCCGCC is lower in “PBM E-score” value: 0.267 for the first, 0.0743 for the second.

Going from AACCCGCA to CACCCGGG, the “PBM E-score” value falls from 0.0835 to -0.0923.

Going from AGTGGTCA to TCGCCGAA, the “PBM E-score” value rises from -0.145 to -0.124.

First: CAGAGTAC
Second: ATATGGCC
The “PBM E-score” value of the first is lower: -0.112 for the first, -0.0218 for the second.

First: CTTGTTAA
Second: GTTGTTAA
The “PBM E-score” value of the first is lower: 0.0818 for the first, 0.241 for the second.

Compared with ATTGTTAA, CGCAAGGC is higher in “PBM E-score” value: 0.0152 for the first, 0.203 for the second.

Going from ACTGTATC to CCTGTATA, the “PBM E-score” value rises from -0.0153 to 0.0265.

Going from CCTGTATC to CAGATTAC, the “PBM E-score” value falls from 0.233 to -0.0348.

First: CCGGACAA
Second: ACGGACAA
The “PBM E-score” value of the first is lower: 0.058 for the first, 0.233 for the second.

Going from GCGGACAA to CGTACTTA, the “PBM E-score” value falls from 0.15 to 0.115.

First: CACCAAGA
Second: AGTTTGAA
The “PBM E-score” value of the first is lower: 0.00109 for the first, 0.23 for the second.

Compared with AGTTTGAC, CGTTTGAA is higher in “PBM E-score” value: -0.104 for the first, 0.00719 for the second.

Compared with GGATCGCC, AAAGGAGG is lower in “PBM E-score” value: 0.0218 for the first, -0.252 for the second.

Going from ATCAAACC to ACAGAGCT, the “PBM E-score” value falls from 0.123 to -0.214.

First: AGCGCGCT
Second: ATCGAGCA
The “PBM E-score” value of the first is higher: 0.187 for the first, 0.0824 for the second.

Going from ATCGAGCC to AGCGCGCG, the “PBM E-score” value rises from -0.103 to 0.274.

Going from ACCGCGCT to ACCGCGCG, the “PBM E-score” value rises from 0.0712 to 0.301.

Compared with ATCGAGCG, CGCCCGCC is lower in “PBM E-score” value: 0.229 for the first, 0.085 for the second.

Compared with TGCCCGCA, CGCCCGCA is higher in “PBM E-score” value: 0.148 for the first, 0.229 for the second.

Going from ACCGCGCC to AGCGCGCC, the “PBM E-score” value rises from 0.00956 to 0.0741.

First: CACGTAGG
Second: AAAATTCA
The “PBM E-score” value of the first is lower: -0.156 for the first, 0.199 for the second.

Compared with CAACGCGC, GAAGGAAA is lower in “PBM E-score” value: 0.215 for the first, -0.238 for the second.

Going from AAAGCGCA to AAGGGGCG, the “PBM E-score” value falls from 0.012 to -0.117.

First: ATCTCGCA
Second: CGCGCAGC
The “PBM E-score” value of the first is higher: 0.0354 for the first, 0.0142 for the second.

First: ATCTCGCC
Second: CAAGCGCA
The “PBM E-score” value of the first is lower: 0.0341 for the first, 0.363 for the second.

Going from CAGGGGCC to ATCTCGCG, the “PBM E-score” value rises from 0.191 to 0.282.

First: CGCGCAGA
Second: CAGGGGCG
The “PBM E-score” value of the first is lower: 0.232 for the first, 0.252 for the second.

First: CAAGCGCC
Second: GGCGCAGA
The “PBM E-score” value of the first is lower: -0.196 for the first, -0.0307 for the second.

Going from AAGTGATT to CCCTGCGC, the “PBM E-score” value rises from 0.0989 to 0.1.

Going from CCTCTTTC to ACACTAGC, the “PBM E-score” value rises from -0.184 to -0.00995.

Going from ACTAGGAC to GTTTGCGA, the “PBM E-score” value rises from -0.00051 to 0.0803.

Compared with GGTCTAGA, AACGTTTC is lower in “PBM E-score” value: -0.109 for the first, -0.144 for the second.

Compared with ATCTCCAC, CTGTTCGC is higher in “PBM E-score” value: -0.0729 for the first, 0.0452 for the second.

Compared with GAGACAAA, CACACCAA is higher in “PBM E-score” value: -0.091 for the first, 0.063 for the second.

Going from AACTATCG to ATCGCGCC, the “PBM E-score” value rises from 0.0118 to 0.201.
